From publication PMC4336329 (PLoS ONE, 2015)
Screen size: about 310,000 compounds; about 14,000 (4.5%) showed an effect of 50% or more. The effect is printed as a negative number. The entries come from a sample that favours strong results as a whole.

biological target: human ether-à-go-go-related gene (hERG) potassium channel (human, UniProt Q12809); test: primary screen, population patch clamp on CHO cells stably expressing hERG; higher = less effect of the substance
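Note: peak tail current of the secondary pulse compared with the same well before compound.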

Sequence of human ether-à-go-go-related gene (hERG) potassium channel (Q12809 whole entry, looked up): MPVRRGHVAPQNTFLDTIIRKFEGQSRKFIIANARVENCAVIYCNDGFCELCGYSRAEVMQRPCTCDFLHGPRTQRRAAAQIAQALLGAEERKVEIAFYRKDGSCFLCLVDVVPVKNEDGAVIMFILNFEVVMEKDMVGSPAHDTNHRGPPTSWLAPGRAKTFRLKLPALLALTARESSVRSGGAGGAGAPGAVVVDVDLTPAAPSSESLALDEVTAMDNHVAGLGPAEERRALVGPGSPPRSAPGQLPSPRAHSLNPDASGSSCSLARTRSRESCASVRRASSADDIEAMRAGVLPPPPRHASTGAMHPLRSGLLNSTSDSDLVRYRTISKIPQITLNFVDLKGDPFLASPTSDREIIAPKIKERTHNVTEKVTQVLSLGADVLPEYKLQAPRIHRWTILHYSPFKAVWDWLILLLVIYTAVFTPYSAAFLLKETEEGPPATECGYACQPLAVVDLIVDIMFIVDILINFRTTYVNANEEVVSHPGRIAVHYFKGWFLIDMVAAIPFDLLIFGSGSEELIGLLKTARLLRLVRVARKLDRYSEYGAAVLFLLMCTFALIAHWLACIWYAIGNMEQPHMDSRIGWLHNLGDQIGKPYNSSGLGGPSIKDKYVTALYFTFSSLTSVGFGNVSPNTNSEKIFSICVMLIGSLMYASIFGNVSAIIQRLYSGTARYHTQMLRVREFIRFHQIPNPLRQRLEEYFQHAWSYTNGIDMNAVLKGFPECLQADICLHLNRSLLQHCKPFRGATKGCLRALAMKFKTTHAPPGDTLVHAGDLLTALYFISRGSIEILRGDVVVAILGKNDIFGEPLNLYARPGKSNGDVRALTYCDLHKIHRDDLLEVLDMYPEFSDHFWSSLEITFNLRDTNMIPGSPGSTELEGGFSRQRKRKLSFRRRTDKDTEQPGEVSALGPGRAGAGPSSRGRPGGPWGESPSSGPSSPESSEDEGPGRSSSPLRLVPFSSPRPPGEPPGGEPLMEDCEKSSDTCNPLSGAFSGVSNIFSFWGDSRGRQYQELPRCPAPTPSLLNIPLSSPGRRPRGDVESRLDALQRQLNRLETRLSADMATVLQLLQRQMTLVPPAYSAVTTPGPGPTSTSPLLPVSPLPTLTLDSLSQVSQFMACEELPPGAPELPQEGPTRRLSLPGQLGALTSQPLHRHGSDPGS

| Structure (SMILES) | hERG current change (%, negative = inhibition) at 10uM [%] |
| --- | --- |
| CCOC(=O)N1CCN(S(=O)(=O)c2c[nH]c(C(=O)OC)c2)CC1 | 12 |
| O=C(COc1ccc(Cl)cc1)NCCCNC(=O)c1ccncc1 | -36.1 |
| Cc1ccc(Nc2nc(N)nc(CN3CCN(Cc4ccc5c(c4)OCO5)CC3)n2)cc1Cl | -81.2 |
| CC1(C)CC(=O)C(=Cc2cn(-c3ccccc3)nc2-c2ccccc2)C(=O)C1 | -24.1 |
| CCOc1ccccc1N1CC(C(=O)N(Cc2nnc(-c3ccccc3Cl)o2)C2CC2)CC1=O (centres unmarked) | -16.8 |
| Cc1cc(C)n(C(=O)c2cccc(S(=O)(=O)N3CCCC3)c2)n1 | 6.46 |
| COc1ccc(-c2nc(C)ncc2-c2csc(C)n2)c(O)c1 | 11 |
| CCOc1ccc(-c2nnc3ccc(SCc4ccc(C(=O)OC)o4)nn23)cc1 | -24.4 |
| CCOC(=O)Nc1nc(-c2ccc(Cl)cc2Cl)cs1 | 11.7 |
| O=C(O)C(=O)O.O=[N+]([O-])c1cccc(CN2CCN(Cc3ccc(Br)cc3)CC2)c1 | -72.4 |
| CCOC(=O)CNS(=O)(=O)CCN1C(=O)c2ccccc2C1=O | 1.65 |
| CCc1c(C)nc2ncnn2c1N1CCCC(C(=O)NCc2cccs2)C1 (centres unmarked) | -19.1 |
| COc1ccc(C(=O)[C@H]2[C@H]3C(=O)N(c4ccccc4)C(=O)[C@H]3C3C=CC=NN32)cc1 (some centres unmarked) | 4.94 |
| Cn1c(=O)c2c(nc3n2CCCN3CCc2ccccc2)n(C)c1=O | -1.45 |
| O=C(CSc1nc(Nc2ccccc2)nc(N2CCOCC2)n1)N1CCCC1 | -60.4 |
| COc1ccc2oc(C(=O)OCC(=O)N3CCCCC3)c(C)c2c1 | 8.71 |
| COc1ccc(-c2ccc3nnc(SCC(=O)NCC4CCCO4)n3n2)cc1 (centres unmarked) | -9.98 |
| Cc1nn(CCCC(=O)O)c(C)c1[N+](=O)[O-] | 12.3 |
| Cc1ccccc1-n1nnnc1SC(C)C(=O)Nc1ccc(N2CCN(C)CC2)cc1 (centres unmarked) | -25.4 |
| CC(C)N1CCc2c(sc(NC(=O)c3ccco3)c2C(N)=O)C1.Cl | -6.82 |
| CC12CCC(C(=O)NCCc3ccccc3)(OC1=O)C2(C)C (centres unmarked) | 9.83 |
| Cc1cccc(C2(c3cccc(C)c3)CC2C(=O)NCC2CCCO2)c1 (centres unmarked) | -6.94 |
| CC(=O)c1cccc(NC(=O)CCS(=O)(=O)c2cc3c(cc2C)NC(=O)CO3)c1 | 1.62 |

| Structure (SMILES) | hERG current change (%, negative = inhibition) at 10uM [%] |
| --- | --- |
| Cc1sc2ncnc(N3CCC(C(=O)NNC(=O)COc4cccc(C(F)(F)F)c4)CC3)c2c1C | -40 |
| CCCN(CC(=O)Nc1ccc(F)c(F)c1F)C(=O)c1cc([N+](=O)[O-])ccc1N1CCOCC1 | -67.1 |
| CN(CC(O)COc1ccc(S(=O)(=O)N2CCOCC2)cc1)C1CCCCC1 (centres unmarked) | -6.74 |
| O=C(C1=C[C@H](c2ccc3c(c2)OCO3)C[C@H](OCc2ccc(CO)cc2)O1)N1CCN(Cc2ccc3c(c2)OCO3)CC1 | -17.2 |
| CC(NC(N)=O)C(=O)OCC(=O)c1ccc(-c2ccccc2)cc1 (centres unmarked) | 10.8 |
| CCCCCn1c(CN2CCCCC2CC)nc2c1c(=O)n(C)c(=O)n2C (centres unmarked) | -44.7 |
| Cl.c1ccc(CCn2nnnc2CN2CCN(C3CCCC3)CC2)cc1 | -3.4 |
| CN1CCN(c2c(N)c(=O)oc3ccccc23)CC1 | -45.2 |
| CCc1cc(=O)oc2cc(C)cc(OCC(=O)NCC3CCC(C(=O)O)CC3)c12 (centres unmarked) | 4.34 |
| Nc1cccnc1S(=O)(=O)c1ccccc1 | 13.8 |
| O=C(CN1CCN(Cc2ccc(Cl)cc2)C1=O)NCc1cccs1 | -57.6 |
| CSc1nc(N2CCOCC2)cc(N2CCOCC2)n1 | 7.09 |
| O=C(Nc1cccc([N+](=O)[O-])c1)C1CCN(C(=O)Cc2ccccc2)CC1 | -43.3 |
| COc1ccc(-c2nc(C(=O)NCC3CCCO3)cc3c2[nH]c2ccccc23)cc1 (centres unmarked) | -2.81 |
| COC(=O)c1ccc(-c2noc(CN(Cc3nccn3C)C(C)C)n2)cc1 | -37 |
| COc1ccc(-c2nnc(Nc3ccc(OC)c(C(=O)N4CCCCC4)c3)c3ccccc23)cc1 | -39.3 |
| Cc1cccc(C(=O)N2CCCC(CCC(=O)N3CCN(c4ccccn4)CC3)C2)c1C (centres unmarked) | -17.3 |
| COc1ccc(S(=O)(=O)NCc2ccncc2)cc1NC(=O)c1ccc(Cl)cc1 | -67.4 |
| Cc1cc(Cl)ccc1OCC(=O)NC(=S)Nc1ccc(Cl)cn1 | 10.9 |
| COc1ccc(CCn2c(C3CCCCC3)nc3c(c(=O)c4ccccc4n3C)c2=O)cc1OC | -8.08 |
| Cc1cc(-c2nc(C)c(C(=O)NNS(=O)(=O)c3ccccc3)s2)no1 | 11.9 |
| COc1cc(C(=O)NCCC(c2ccccc2)c2ccccc2)cc(OC)c1OC | 0.15 |
| COc1ccc(/C=C/C(=O)NC(=S)NNC(=O)c2c(-c3ccccc3)noc2C)cc1 | 11.4 |

| Structure (SMILES) | hERG current change (%, negative = inhibition) at 10uM [%] |
| --- | --- |
| Cc1ccc(-c2nnc(NC3CCCCC3)c3ccccc23)cc1S(=O)(=O)N1CCN(C)CC1 | -54.6 |
| O=C(Nc1ccccc1)N1CCCN(Cc2ccccc2F)C1 | -8.48 |
| O=C(c1ccc(F)cc1)N1CCN(c2ccc([N+](=O)[O-])c(N3CCOCC3)c2)CC1 | -58.3 |
| COc1ccc(CNc2cc([N+](=O)[O-])ccc2OC)cc1 | -1.02 |
| O=C(O)c1cc(S(=O)(=O)NC2CCCc3ccccc32)ccc1O (centres unmarked) | 13.5 |
| CC(C)C(=O)NC(c1ccco1)c1c(O)ccc2ccccc12 (centres unmarked) | 14.1 |
| Cc1ccc(NC(=O)c2nc(C)n(-c3ccc([N+](=O)[O-])cc3)n2)cc1 | -32.2 |
| O=C(OCC(=O)c1ccccc1Cl)c1cnccn1 | -0.611 |
| CCCCN(CC)C(=O)c1cc2cc3ccc(Cl)cc3nc2o1 | -9.93 |
| O=C(c1ccco1)N1CCN(C(=O)c2cc3c(s2)-c2ccccc2OC3)CC1 | -63.9 |
| O=C1C(Cl)=C(N2CCOCC2)C(=O)N1c1ccc(Br)cc1 | 14.8 |
| CC(OCCN1CCCC1)(c1ccc(F)cc1)c1ccc(F)cc1.Cl | -63.1 |
| COc1ccc(S(=O)(=O)NCc2ccncc2)cc1NC(=O)c1ccccc1 | -34.7 |
| OCCC1CN(C2CCN(c3ccccc3F)CC2)CCN1Cc1ccccc1 (centres unmarked) | -61.8 |
| O=C(CN1CCN(Cc2ccccc2)CC1)Nc1nc2ccccc2s1 | -68.2 |
| COc1cc(/C=C/C(=O)O)cc(S(=O)(=O)Nc2ccc3cn[nH]c3c2)c1OC | 9.74 |
| CC(C)C[C@H](CO)Nc1nc(N(C)c2cccc(Cl)c2)c2ncn(C(C)C)c2n1 | -7.87 |
| OC(COc1ccc2cc(Br)ccc2c1)CN1CCOCC1 (centres unmarked) | -48.4 |
| Cl.NCCNc1ccc([N+](=O)[O-])cc1 | -6.16 |
| COc1ccc(CCn2c(=N)c(C(=O)NCCN3CCOCC3)cc3c(=O)n4cccc(C)c4nc32)cc1OC | -97.8 |
| CCn1cc(C(=O)NCc2ccco2)c(=O)c2cc(S(=O)(=O)N3CCc4ccccc4C3)ccc21 | -15.3 |
| Cc1ccsc1C(=O)C1CCCN(Cc2cccc(-n3cccn3)c2)C1 (centres unmarked) | -65.4 |
| CCn1cc(C(=O)NCCCN2CCN(C)CC2)c(=O)c2cc(S(=O)(=O)N3CCc4ccccc4C3)ccc21 | -20.4 |

| Structure (SMILES) | hERG current change (%, negative = inhibition) at 10uM [%] |
| --- | --- |
| O=C(O)C(=O)O.c1ccc(-c2ccccc2OCCOCCN2CCNCC2)cc1 | 2.27 |
| OC(C#CCN1CCCC1)(c1ccccc1)c1cccc(F)c1 (centres unmarked) | -16.7 |
| Cc1ccc(C)c(N2CCN(CCN3CCCCC3)CC2)c1.Cl | -3.6 |
| C=CCNc1nc(-c2c(C)nc3ncccn23)cs1 | -0.737 |
| O=C(CSc1nnc2ccc(-c3cccnc3)nn12)Nc1ccc(F)cc1F | -64.9 |
| COc1cc(C(=O)N(Cc2ccc(C)o2)C2CCS(=O)(=O)C2)cc(OC)c1OC (centres unmarked) | 14.4 |
| c1ccc(C2(CNc3ccccn3)CCCC2)cc1 | -70.3 |
| COc1ccc(NC(=O)C(OC(=O)c2cnccn2)c2ccccc2)cc1Cl (centres unmarked) | 24.7 |
| O=C(CCCN1CCC(O)(c2ccc(Br)cc2)CC1)c1ccc(F)cc1 | -79.7 |
| Cc1cccn2c(=O)c3cc(C(=O)NCCN4CCOCC4)n(C)c3nc12 | -3.18 |
| CCN(CC)c1ccc(NC(=O)CN2CCN(CC(=O)Nc3ccc(F)cc3)CC2)cc1 | -76.4 |
| O=C(CCCn1nnc2ccccc2c1=O)N[C@@H](Cc1ccccc1)C(=O)O | 13 |
| Cc1ccc2c(c1)nnn2C1CCN(S(=O)(=O)c2ccc(C(=O)NC3CCCC3)cc2)CC1 | 15.9 |
| COc1cc(/C=N/NC(=O)CCOc2ccccc2C)cc(Br)c1O | -16.4 |
| CCN(CC(=O)Nc1c(F)cccc1F)C(=O)CSc1nc2ccccc2o1 | -1.64 |
| COCC1CCCCN1C(=O)C1CCN(c2nc(-c3ccccc3)nc3c2CCC3)CC1 (centres unmarked) | -29.2 |
| COc1ccc(Cl)cc1NC(=O)C1CCCN(c2ncnc3c2nc2n3CCCCC2)C1 (centres unmarked) | -37.6 |
| COc1ccc(C(C)=O)cc1CSC(=N)N.Cl | 9.4 |
| Cc1oc(-c2cccc(Cl)c2)nc1CN(C)C1CCOC1 (centres unmarked) | 0.385 |
| CCSc1nnc([C@H](Cc2c[nH]c3ccccc23)NC(=O)OC(C)(C)C)o1 | -21.5 |
